# Bioassay records as filed in PubChem.
# Only some compounds are listed: those with a hit (about 0.99% of all), similar ones and a draw of the others.
# TRPML1 ag: agonists of human TRPML1 channel. 410,000 tested, 0.12% active. Q9GZU1. activation, % (no concentration beside the values). TRPML1-expressing cells, Ca2+ dye fluorescence, FDSS; in the data active means activation above about 50%; inconclusive means mostly about 30% to 49%
#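 Kinetic FDSS Ca2+ read in Tet-induced TRPML1-DL cells (ABD Ca8 dye plus quencher, 45-90 min RT loading): baseline, then compound, then 110 s agonist window; EC80 agonist 54-4 at 4uM final added afterwards for a 110 s antagonist window.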
# TRPML1 inh: inhibitors of human TRPML1 channel | Q9GZU1 | TRPML1-inducible cells, Ca2+ dye fluorescence, FDSS; stronger effect = lower value; inhibition of EC80 agonist-evoked calcium signal | activity change, negative = inhibition, % (no concentration beside the values) | 390,000 tested, 0.02% active | AID 624415; in the data active means activity change below about -50%; inconclusive means between about -30% and that limit;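 further: stimulus is agonist 54-4 at its EC80 concentration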
#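 TRPML1-DL cells, Tet-induced overnight (~16 h, 37 °C) at 1,500 cells/well, were loaded with Ca8 no-wash dye plus quencher for 45-90 min at room temperature. Compounds were pinned during FDSS kinetic reading; agonist 54-4 at EC80 (4 uM final) then added.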
# TRHR enhancer-1: allosterically enhances the human TRH receptor; P34981; TRHR cells, fluo-8 calcium fluorescence, EC20 TRH enhancement; enhancement, % at 2 µM; 360,000 tested, 0.66% active; AID 493056; in the data active means enhancement above about 30%
# Target sequence (P34981 whole entry, looked up): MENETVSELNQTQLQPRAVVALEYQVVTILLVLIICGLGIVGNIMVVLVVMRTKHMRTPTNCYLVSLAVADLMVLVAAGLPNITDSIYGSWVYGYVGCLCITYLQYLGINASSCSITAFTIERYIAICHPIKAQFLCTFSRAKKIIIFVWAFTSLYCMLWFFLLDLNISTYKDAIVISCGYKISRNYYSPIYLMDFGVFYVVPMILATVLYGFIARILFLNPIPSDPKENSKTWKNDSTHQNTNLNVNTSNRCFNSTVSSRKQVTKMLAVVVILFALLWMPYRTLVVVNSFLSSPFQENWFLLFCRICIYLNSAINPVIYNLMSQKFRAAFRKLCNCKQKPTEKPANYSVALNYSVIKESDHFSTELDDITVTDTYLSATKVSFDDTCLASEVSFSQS
#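 Enhancer read-out: after compound pinning and an initial kinetic agonist-mode read, an EC20 of TRH (10 nM final) was injected and fluo-8 calcium signal (Ex 480/Em 530) followed at 1 s/cycle for 100 cycles in TRHR-expressing cells.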
# TRPV1 potentiator: potentiators of human vanilloid receptor 1 (TRPV1). Q8NER1. 320,000 tested, 0.02% active. TRPV1-expressing cells, Fluo-8 calcium influx, capsaicin EC20 potentiation. potentiation, % at 8.33 µM; in the data active means potentiation above about 80%; inconclusive means between about 30% and that limit
#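 TRPV1-expressing cells were cultured overnight at 35.5C and loaded with Fluo-8 calcium dye for 40 to 90 min at room temperature. After a 10 s baseline, compound was added and calcium influx was read kinetically for 3 min (ex 480/em 520 nm).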
# TRPV1 ag: agonists of human vanilloid receptor 1 (TRPV1). Q8NER1. activation, % at 8.33 µM. TRPV1-expressing cells, Fluo-8 calcium influx, agonist mode. 320,000 tested, 0.19% active. AID 540275; in the data active means activation above about 80%; inconclusive means between about 30% and that limit
#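 Cells expressing TRPV1 were dye-loaded with Fluo-8 and read kinetically: 10 s baseline, 3 min after compound (agonist portion), then 2 min after EC20 capsaicin (allosteric enhancer portion). Calcium-bound dye fluorescence at 480/520 nm.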
# TRHR agonist-1: activates the human TRH receptor; P34981; TRHR cells, calcium flux fluo-8, FDSS agonist mode; activation, % at 2 µM; 360,000 tested, 0.18% active; in the data active means activation above about 30%
#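 Steps: seed TRHR cells overnight; add fluo-8 no-wash Ca dye, RT 30 min–1.5 h; record 10 s baseline; pin-transfer compounds; monitor fluorescence 1 cycle/s for the agonist window. Calcium increases flag candidate agonists.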
# TRHR enhancer-2: human TRH receptor allosteric enhancement confirmation | shares compounds with TRHR enhancer-1 | TRH receptor cell assay, enhancer confirmation qHTS | activity change, negative = inhibition, % at 46.1 µM | 970 tested, under 10 active | AID 493076;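 further: compound effect scored on response to added TRH at EC20 of 10 nM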
# TRHR agonist-2: confirmation of human TRH receptor agonists | shares compounds with TRHR enhancer-1 | TRHR-expressing cells, agonist activation read-out | Potency, µM (series often up to 46.1 µM), actives largely listed as activators | 970 tested, 8% active | AID 493078; further: nearly all actives have a fitted effect of over 75% in size
# Hits are given with their value; n = inactive; u = inconclusive; x = no result shown. Unless noted, the call rests on the fitted dose curve; in most records, active means well fitted curve in the direction sought with a large enough effect; inconclusive means small, poorly fitted or top-dose-only effect, or another doubt; inactive means no such curve, though single readings can be large; an effect the other way counts as inactive or inconclusive.
SMILES,TRPML1 ag,TRPML1 inh,TRHR enhancer-1,TRPV1 potentiator,TRPV1 ag,TRHR agonist-1,TRHR enhancer-2,TRHR agonist-2
COc1ccc(C2C(C(=O)c3cccs3)=C(O)C(=O)N2c2nncs2)cc1 (configuration not stated),n,n,n,n,u,36.2,x,x
O=C(NCCCN=C1NS(=O)(=O)c2ccccc21)c1ccc(F)cc1,n,n,57.9,n,n,n,n,n
CC(C)(C)c1ccc(Nc2nc(C#N)nc(NC3CCCC3)n2)cc1,x,x,n,x,x,n,x,x
COc1ccc(C(=O)C[n+]2cccc3cccc(O)c32)cc1,n,x,x,x,x,x,x,x
COc1cccc(NC(=O)CN2C(=O)NC(C)(CC(C)C)C2=O)c1 (configuration not stated),n,n,52.2,n,n,n,n,n
COc1cc(C)ccc1OCc1cc(C(=O)N2CCN(C3CCCCC3)CC2)no1,n,n,n,n,n,n,x,x
COC(=O)c1nnn(-c2nc(N(C)C)nc(N(C)C)n2)c1C,n,n,56.8,u,n,n,n,n
Cc1ccc(-c2nnc(Nc3ccc(CC(N)=O)cc3)c3ccccc23)cc1S(N)(=O)=O,n,n,52,n,n,n,n,n
CC(C)C(NS(=O)(=O)c1cccc(C(F)(F)F)c1)C(=O)NCc1cccs1 (configuration not stated),n,n,n,n,n,n,x,x
O=C(NC1CCCCC1)N1CCN(S(=O)(=O)c2ccc(F)cc2)CC1,n,n,46,n,u,n,n,n
Cc1ccc2cc(NC(=O)c3ccccc3C)ccc2n1,n,n,49.6,n,n,n,n,n
COc1ccc(/C(C)=N/NC(=O)CNC(=O)c2ccco2)cc1,n,n,46,n,n,n,n,n
CCOC(=O)C1=C(O)/C(=C/c2cc(OC)c(O)c(OC)c2)SC1=Nc1ccc(OC)cc1,n,n,n,n,u,n,n,u
O=S(=O)(Nc1cccc2cccnc12)c1cccs1,n,n,n,n,n,n,x,x
CCc1cc(CN2CCOCC2)c(NC(=O)c2ccccc2)s1,n,n,64,n,n,n,n,n
Cc1ccc(S(=O)(=O)N2CCN(C)CC2)cc1[N+](=O)[O-],n,n,n,n,n,n,x,x
CCCCc1nc2cc(C(=O)N3CCNC(=O)C3CC(=O)OC)ccc2o1 (configuration not stated),n,n,89,n,n,n,n,n
COc1ccc(C(=O)NCC(=O)OC(C(=O)Nc2cc(C(F)(F)F)ccc2Cl)c2ccccc2)cc1OC (configuration not stated),x,x,n,x,x,n,x,x
Cc1ccc(NCC(=O)Nc2ccc(Br)cc2)cc1C,n,n,70.3,n,n,n,n,n
Cc1ccccc1NC1=C(Cl)C(=O)N(C2CCCCC2)C1=O,n,n,n,n,u,n,x,x
O=C(Nc1ncccc1O)c1c(O)c2ccccc2[nH]c1=O,n,n,n,x,x,n,n,n
O=C(Cc1ccc([N+](=O)[O-])cc1)OCc1ccc([N+](=O)[O-])cc1,n,n,n,n,n,n,x,x
Cn1nc(C(=O)OCC(=O)Nc2ccc(Cl)cc2Cl)c2ccccc2c1=O,n,n,42,n,n,n,n,n
CCOC(=O)N1CCN(C(=O)c2c(C)nn(-c3cccc(C)c3)c2-n2cccc2)CC1,n,n,n,x,x,n,x,x
Nc1ccc2cccnc2c1,n,x,x,x,x,x,x,x
SMILES,TRPML1 ag,TRPML1 inh,TRHR enhancer-1,TRPV1 potentiator,TRPV1 ag,TRHR agonist-1,TRHR enhancer-2,TRHR agonist-2
COc1ccc(/C=c2\[nH]c(=O)/c(=C/c3ccc(OC)cc3)[nH]c2=O)cc1,n,x,x,x,x,x,x,x
COC(=O)c1cc2sccc2n1CC(=O)Nc1cccc(SC)c1,n,n,44.9,n,n,n,n,n
COc1cc(/C=C2/SC(=S)N(Cc3ccccc3)C2=O)cc(Cl)c1O,64.7,n,91.9,n,u,158.7,x,x
O=C(CCCn1c(=O)[nH]c2ccccc2c1=O)N1CCN(c2ccccn2)CC1,n,n,n,n,n,n,x,x
COc1cccc(NC(=O)C(OC(=O)CNC(=O)c2ccccc2)c2ccccc2)c1 (configuration not stated),x,x,n,x,x,n,x,x
O=C(Cn1cncn1)c1ccccc1Br,n,n,43.7,n,n,n,n,n
CCC(=O)Nc1sc2c(c1C(N)=O)CCN(Cc1ccccc1)C2,n,n,n,n,n,39,x,x
Oc1c(C=Nc2ccc(Cl)cn2)sc2ccccc12,n,n,n,n,n,n,x,x
O=C(c1cc2ccccc2oc1=O)N1CCCCCCC1,n,n,56.4,n,n,n,n,n
CC1CCCN(S(=O)(=O)c2ccc(NC(=O)CCN3C(=O)c4ccccc4C3=O)cc2)C1 (configuration not stated),n,n,n,n,n,38,n,n
Nc1c(S(=O)(=O)c2ccccc2)c2nc3ccccc3nc2n1Cc1ccco1,n,n,n,n,n,n,n,u
O=Cc1ccc(OCc2ccc3c(c2)OCO3)cc1,x,x,n,n,n,n,n,n
Cc1cc(O)ccc1C1(c2ccc(O)cc2C)OC(=O)c2ccccc21,n,n,n,n,n,n,x,x
CCC(C)Sc1cccc(-c2nc3ccc(C)cn3c2NCc2ccccc2)c1 (configuration not stated),n,n,n,n,n,n,x,x
O=S(=O)(Nc1cnc2ccccc2c1)N1CCCCCC1,n,n,48,n,n,n,n,n
O=C(NCc1cccc(CNC(=O)C(=O)NCC2CCCO2)c1)C(=O)NCC1CCCO1 (configuration not stated),n,n,42,n,n,n,n,n
Cc1ccc(OCC(=O)Nc2nc(-c3ccc(Br)cc3)ns2)cc1,n,n,n,x,x,n,x,x
Cc1ccc(OCC(=O)N2CCc3ccccc32)c([N+](=O)[O-])n1,n,u,n,n,n,n,x,x
Cc1ccc(-n2cc(C(=O)Oc3cccc(C)c3)c3ccccc3c2=O)cc1,n,n,n,x,x,n,x,x
Cc1ccc(C(=O)NCCCNC(=O)c2ccco2)cc1,n,n,n,n,n,n,x,x
Cc1oc(C)c2c(=O)cc(-c3ccc4c(c3)OCO4)cc(OC(=O)c3cccc(Br)c3)c12,n,n,n,x,x,n,x,x
CC1(Cc2cn(CCC#N)c3ccccc23)OCCO1,n,n,n,n,n,n,x,x
